# High-throughput results deposited in PubChem BioAssay by several laboratories.
# Hits are enriched below; roughly 2.3% of the tested compounds scored in any of these assays.
# UBC13 polyUb: blocks human UBC13 polyubiquitin chain formation; P61088; TR-FRET; inhibition, % at 20 µM; hit rate 0.47% among 330,000; AID 485273; in the data active = inhibition above about 45%, passing the limit was not always enough
# MEKK2mut PB1 HTS: signal of MEK5 binding to mutant human MEKK2 PB1 domain | bead flow cytometry, Alexa488-MEK5 binding to MEKK2 mutant | percent response, % at 10 µM | hit rate 0.35% among 290,000 | AID 1530; in the data active = percent response above about 24%, passing the limit was not always enough
# MEKK3 PB1 HTS: raises or lowers MEK5 binding to the human MEKK3 PB1 domain; hit rate 1.4% among 290,000; Q99759; binding response (% of control), % at 10 µM; bead-based flow cytometry, Alexa488-MEK5 binding to MEKK3; actives lie on both sides; 0 = blocked by unlabeled MEK5, 100 = vehicle;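 active = binding response more than 3 SD above or below the average of its plate-row segment, actives on both sides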;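 note: Alexa488 bead fluorescence after subtracting the streptavidin-only scavenger bead signal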
# Target sequence (Q99759 whole entry, looked up, the tested form may be a part): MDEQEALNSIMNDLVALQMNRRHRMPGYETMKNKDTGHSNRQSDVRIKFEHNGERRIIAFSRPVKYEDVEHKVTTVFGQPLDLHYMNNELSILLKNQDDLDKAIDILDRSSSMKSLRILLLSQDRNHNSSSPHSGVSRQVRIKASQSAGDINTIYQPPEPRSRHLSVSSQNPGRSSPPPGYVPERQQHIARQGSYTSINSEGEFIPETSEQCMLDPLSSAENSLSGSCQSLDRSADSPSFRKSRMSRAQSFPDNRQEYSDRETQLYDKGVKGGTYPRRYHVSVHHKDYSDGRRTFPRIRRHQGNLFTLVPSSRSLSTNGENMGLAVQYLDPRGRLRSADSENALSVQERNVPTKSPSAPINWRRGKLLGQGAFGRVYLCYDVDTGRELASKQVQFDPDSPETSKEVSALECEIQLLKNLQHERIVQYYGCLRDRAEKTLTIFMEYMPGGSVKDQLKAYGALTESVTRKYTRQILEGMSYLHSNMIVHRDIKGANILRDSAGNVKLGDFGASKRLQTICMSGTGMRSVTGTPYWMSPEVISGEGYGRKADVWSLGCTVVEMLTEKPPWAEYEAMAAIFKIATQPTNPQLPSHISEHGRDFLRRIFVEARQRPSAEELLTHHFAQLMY
# MEKK2 WT-MEK5: raises or lowers MEK5 binding to wildtype human MEKK2 PB1 domain | Q9Y2U5 | bead flow cytometry, Alexa488-MEK5 binding to MEKK2 WT; actives lie on both sides | binding response (% of control), % at 10 µM | hit rate 1.1% among 290,000 | AID 1531; in the data active = binding response below about 67% or above about 130%
# MEKK2wt confirm: raises or lowers MEK5 binding to wildtype human MEKK2, retest; AID 1892; binding response (% of control), % at 10 µM; hit rate 2.4% among 5,900; bead flow cytometry, Alexa488-MEK5 binding to MEKK2 WT; actives lie on both sides; shares compounds with MEKK3 PB1 HTS; in the data active = binding response below about 16% or above about 210%; inactive = in between
# MEKK2mut confirm: signal of MEK5 binding to mutant human MEKK2, retest; shares compounds with MEKK3 PB1 HTS; bead flow cytometry, Alexa488-MEK5 binding to MEKK2 mutant; hit rate 2% among 5,900; percent response, % at 10 µM; in the data active = percent response mostly above about 71%, no sharp cut-off; inactive = mostly below about 38%;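 note: higher means compound restores mutant binding toward wildtype level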
# MEKK3 confirm: confirmation of inhibitors of MEK5 binding to human MEKK3 | hit rate 1.8% among 5,900 | binding response (% of control), % at 10 µM | AID 1894 | shares compounds with MEKK3 PB1 HTS | bead flow cytometry, Alexa488-MEK5 binding to MEKK3; hits give low values;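 active = binding response below 72% of control, or above a set upper limit, though filed actives all read lower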;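 note: lower values mean stronger disruption of MEK5 binding to MEKK3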
# Numbers stand for hits; i = inactive; nt = no result given; [ ] = another dose, or the depositor's remark.
SMILES,UBC13 polyUb,MEKK2mut PB1 HTS,MEKK3 PB1 HTS,MEKK2 WT-MEK5,MEKK2wt confirm,MEKK2mut confirm,MEKK3 confirm
FC(F)(F)c1cccc(NC(=S)NC(c2ccccc2)c2ccccc2)c1,nt,i,152.0,169.0,i,i,i
N=c1c2c(-c3ccccc3)c(-c3ccccc3)n(Cc3ccccc3)c2ncn1CCCn1ccnc1,i,i,i,146.0,i,i,i
CCc1cccc(NC(=O)C2CCCN2S(=O)(=O)c2ccc3c(c2)n(C)c(=O)c(=O)n3C)c1 (configuration not stated),i,i,71[inhibitor],i,i,i,i
CC(=O)Nc1ccc(S(=O)(=O)NCCC(=O)OCC(=O)c2cccc(Br)c2)cc1,i,nt,nt,nt,nt,nt,nt
Cc1cc(NC(=O)c2cc(-c3ccc(C)s3)nc3ccccc23)no1,i,i,i,i,nt,nt,nt
COCCCNc1nc2cc(OC)c(OC)cc2c2nc(-c3ccccc3)nn12,i,i,i,i,nt,nt,nt
CCCCCCc1cc2cc(S(=O)(=O)c3ccc(F)cc3)c(=O)oc2cc1O,i,i,138,i,i,i,i
CN(C)CCOc1ccc(/C(=C(/CCCl)c2ccccc2)c2ccccc2)cc1,i,i,i,176.0,i,i,i
O=C(Nc1cccc(-c2cccc(Cl)c2)c1)C1CCN(Cc2ccc(CO)o2)CC1,i,i,i,153.0,i,i,i
CC(C)c1c(C(=O)N/N=C/c2ccc3c(c2)OCO3)nnn1-c1nonc1N,i,i,i,i,nt,nt,nt
CCN1/C(=C\c2ccc3cc(C)ccc3[n+]2CC)Sc2cc(C)c(C)cc21,nt,i,44.0[inhibitor],29.0,15.0[inhibitor],i,61.0
COc1cccc(/C=C/C(=O)Nc2ccc3c(c2)OCCO3)c1OC,i,i,i,i,nt,nt,nt
O=C(Cc1ccc([N+](=O)[O-])cc1)N/N=C/c1cccnc1,i,nt,nt,nt,nt,nt,nt
Cc1noc(C)c1COC(=O)CCc1nc2ccccc2s1,i,i,130,i,i,i,i
c1ccc2c(-c3cn4ccccc4n3)c[nH]c2c1,i,i,i,63[inhibitor],i,i,i
Cc1ccc(C(=O)N/C(=C\C=C\c2ccccc2)C(=O)NCc2ccco2)cc1,i,i,146,i,i,i,i
O=C(Cn1cnc2ccccc21)N/N=C/c1ccccc1[N+](=O)[O-],i,i,138,i,i,i,i
c1ccc(-c2cc3ccccc3nc2N2CCCC2)cc1,i,i,i,i,nt,nt,nt
Cc1c(C)n(Cc2ccc(F)cc2)c2ccc(C(=O)NCCN3CCOCC3)cc12,i,i,i,i,nt,nt,nt
C=C(C)COc1ccc2c(C)c(CCC(=O)NC3CC3)c(=O)oc2c1,i,i,i,i,nt,nt,nt
Cc1ccc(S(=O)(=O)N(C)c2ccc(C(=O)N(CC(C)C)C3CCS(=O)(=O)C3)cc2)cc1 (configuration not stated),i,nt,nt,nt,nt,nt,nt
COc1ncnc2c1sc1nc(-c3ccccc3)c3c(c12)CCCC3,i,i,146.0,i,i,i,i
COc1ccc(-n2c(-c3ccc(Cl)cc3)c[n+]3c2CCc2ccccc2-3)cc1,i,i,i,i,nt,nt,nt
COC(=O)CCC(=O)OC1(C)C(=O)C=C2C=C(C3CC3)N(CCCOC(C)C)C=C2C1=O (configuration not stated),i,i,i,i,nt,nt,nt
CCOC(=O)c1ccc(NC(=O)COc2ccc(CNC3CCCCC3)cc2OC)cc1,i,i,i,i,nt,nt,nt
SMILES,UBC13 polyUb,MEKK2mut PB1 HTS,MEKK3 PB1 HTS,MEKK2 WT-MEK5,MEKK2wt confirm,MEKK2mut confirm,MEKK3 confirm
CC(C)CCN1CCN(Cc2coc3ccccc3c2=O)CC1CCO (configuration not stated),i,i,i,i,nt,nt,nt
OCCN(CC(O)COc1ccccc1)CC(O)Cn1ccc2ccccc21 (configuration not stated),i,i,134,i,i,i,i
Cc1cccc(C)c1NC(=O)CCn1cnc2ccccc2c1=O,i,i,1.0[inhibitor],-2.0[inhibitor],i,i,i
Cc1cnc(C(=O)Nc2ccccc2F)cn1,i,i,2.0[inhibitor],1.0[inhibitor],i,i,i
C#CCOCCOCCOCCNc1nc(N2CCOCC2)nc(N2CCN(C(=O)[C@H](CCCCN)n3cc([C@@H](N)CC(C)C)nn3)CC2)n1,i,i,i,i,nt,nt,nt
O=C(Cn1cnc2ccccc2c1=O)Nc1nnc(SCc2ccc(Cl)cc2)s1,i,i,35.0[inhibitor],32.0[inhibitor],i,i,i
C=CCNc1nc2ccccc2nc1NS(=O)(=O)c1ccc(Br)cc1,i,i,i,i,nt,nt,nt
CC[C@H](C)/C=C/C1=CC2=C(Cl)C(=O)[C@@]3(C)OC(=O)C(C(=O)[C@H](C)[C@@H](C)O)=C3C2=CO1,i,i,i,i,nt,nt,nt
Cn1ncc(Br)c1C(=O)N1CCN(C(=O)c2ccco2)CC1,i,i,i,i,nt,nt,nt
Cc1ccc(C(=O)N/C(=C\c2ccc(-c3ccccc3[N+](=O)[O-])o2)C(=O)NCCCN(C)C)cc1,i,25,i,i,i,i,i
C=C(C)c1cccc(C(C)(C)NC(=O)NCc2ccc(OC)cc2)c1,i,i,133,i,i,i,i
O=C(C[n+]1cc(Br)cc2ccccc21)c1ccccc1,i,i,i,66.0[inhibitor],i,i,70.0
COc1ccc(C(=O)NCCOc2ccccc2)cc1S(=O)(=O)N1CCOCC1,i,nt,nt,nt,nt,nt,nt
CC1CCN(C(=O)C2CCC(C)(C(=O)O)C2(C)C)CC1 (configuration not stated),i,i,135,i,i,i,i
COC(=O)Nc1ccc(S(=O)(=O)N2CCC(C(=O)NCc3ccc4c(c3)OCO4)CC2)cc1,i,nt,nt,nt,nt,nt,nt
O=C(CN1CCN(S(=O)(=O)c2ccccc2)CC1)Nc1ccccc1C(=O)c1ccccc1,i,i,128,i,i,i,i
COc1cccc(Nc2ncccc2C(=O)Nc2ccccc2)c1,i,i,129,i,i,i,i
CC(C)C(OC(=O)CN1C(=O)c2ccccc2C1=O)C(=O)NC1CCCCC1 (configuration not stated),i,i,i,i,nt,nt,nt
O=C(CCc1nc2ccccc2s1)OCC(=O)c1ccccc1,i,i,i,i,nt,nt,nt
CCn1c(SCC(=O)NCc2ccccc2)nnc1C(CO)NC(=O)c1ccccc1 (configuration not stated),i,i,i,i,nt,nt,nt
CCn1cc(CCC(=O)NCCN2CCOCC2)c2ccccc21,i,i,i,i,nt,nt,nt
COc1ccc(CNc2nc3ccccc3n2CCN2CCCCC2)cc1,i,i,i,i,nt,nt,nt
CC1(C)CC(=O)C2=C(C1)Nc1ncnn1C2c1cccs1 (configuration not stated),i,i,145,i,i,i,i
O=C(Nc1cccc(S(=O)(=O)N2CCOCC2)c1)[C@@H]1CCCN1S(=O)(=O)c1ccc(Cl)cc1,i,i,153,i,i,i,i
Cc1ccc2cc(CN(Cc3ccco3)C(=O)C3CCCCC3)c(=O)[nH]c2c1C,i,i,i,i,nt,nt,nt
CCOC(=O)c1c(C)[nH]c(C(=O)OCC(=O)NCc2ccc(OC)c(OC)c2)c1C,i,nt,nt,nt,nt,nt,nt
Cc1nc2ccc(NC(=O)c3cnc(Cl)c(Cl)c3)cc2s1,i,i,i,i,nt,nt,nt
CC(C)(CS(=O)(=O)[O-])NC(=O)CC[N+](C)(C)CCO,i,i,65[inhibitor],i,i,i,i
